HP1b chromo inh = inhibitors of HP1-beta chromodomain binding to methylated histone tails; actives 0.56% (n = 390,000); P83916; AlphaScreen HP1-beta / biotin-H3K9me3 peptide binding; Potency, µM (highest dose often 114 µM), usual class: inhibitors; note: nearly all actives have a fitted effect of over 70% in size
Target sequence (P83916 whole entry, looked up): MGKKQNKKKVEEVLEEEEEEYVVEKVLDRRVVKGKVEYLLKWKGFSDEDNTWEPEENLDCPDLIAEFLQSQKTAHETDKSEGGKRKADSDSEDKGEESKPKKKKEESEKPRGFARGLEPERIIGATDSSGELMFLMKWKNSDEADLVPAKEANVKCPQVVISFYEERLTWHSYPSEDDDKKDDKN
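AlphaScreen: HP1-beta (50 nM) preformed 30 min with biotin-H3(1-18)K9me3 peptide (50 nM) in PBS pH 7.4, 0.01% Tween-20. Compound added for 30 min at RT, then streptavidin donor/nickel chelate acceptor beads (10 ug/mL) for 30 min.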
JMJD2A Tudor inh = blocks the human JMJD2A Tudor domain | AlphaScreen JMJD2A-Tudor / H3K4me3 peptide binding | O75164 | actives 4.4% (n = 390,000) | Potency, µM (doses to about 114 µM), hits mostly inhibitors; note: nearly all actives have a fitted effect of over 50% in size
G9a inh = blocks human histone lysine methyltransferase G9a. Q96KQ7. G9a H3K9 monomethylation, AlphaScreen, 2 h. Potency, µM (highest dose often 102 µM), usual class: inhibitors. actives 8.8% (n = 350,000). AID 504332; note: nearly all actives have a fitted effect of over 75% in size
Target sequence (Q96KQ7 913-1193 limits assumed): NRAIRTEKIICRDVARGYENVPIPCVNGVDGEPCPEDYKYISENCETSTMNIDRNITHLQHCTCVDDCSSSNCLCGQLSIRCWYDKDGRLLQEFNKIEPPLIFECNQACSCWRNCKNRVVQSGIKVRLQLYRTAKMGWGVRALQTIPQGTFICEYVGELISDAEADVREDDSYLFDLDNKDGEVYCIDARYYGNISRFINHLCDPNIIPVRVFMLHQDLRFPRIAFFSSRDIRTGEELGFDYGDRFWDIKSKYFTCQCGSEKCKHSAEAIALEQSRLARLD
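Chemiluminescent proximity detection of H3K9 monomethylation, read after 10 min bead incubation in the dark. Reaction: 20 nM G9a, 500 nM biotin-H3K9 peptide, 20 uM SAM cofactor, 2 h, room temperature, following 15 min enzyme-compound preincubation.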
BAZ2B block = blocks human BAZ2B. Q9UIF8. Potency, µM (highest dose often 114 µM), hits mostly inhibitors. actives 4.4% (n = 360,000). AID 504333. AlphaScreen BAZ2B-H3K14Ac peptide displacement; note: nearly all actives have a fitted effect of over 60% in size
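BAZ2B (50 nM) with biotin-H3(5-23)K14Ac peptide (50 nM) in PBS pH 7.4, 0.01% Tween-20, preformed 30 min, then compound 30 min at room temperature; top concentration 110uM. AlphaScreen streptavidin donor/nickel chelate acceptor beads (10 ug/mL final), 20 min dark, signal read.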
GLS inh = glutaminase GLS (human) inhibition; O94925; GLS enzymatic activity, qHTS titration; Potency, µM (highest dose often 45.5 µM), hits mostly inhibitors; actives 0.21% (n = 410,000); AID 624170
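hKGA in 45 mM KH2PO4 (pH 8.2), 0.02% Tween-20 with compound, then 1mM L-Glutamine (stock as added) plus glutamate oxidase/HRP/Amplex red coupling mix. Fluorescence read initially and after 30 min at RT; signal change reflects glutamate formation.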
Numbers stand for hits; 0 = inactive; ? = inconclusive; - = not tested or not shown; [ ] = dose if it differs, or a comment. A selection: hits, their analogues and other compounds. The true share with any hit is near 10%. Calls come from the whole dose curve; as a rule, active = well fitted curve in the direction sought with a large enough effect; inconclusive = small, poorly fitted or top-dose-only effect, or another doubt; inactive = no such curve, though single readings can be large; an effect the other way counts as inactive or inconclusive.

SMILES	HP1b chromo inh	JMJD2A Tudor inh	G9a inh	BAZ2B block	GLS inh
C=CCn1c(O)c(C(CC)=Nc2ccccc2NC(C)=O)c(=O)[nH]c1=O	0	0	1.4µM	0	0
CCC1(C)CC(=O)NC(=O)C1	-	-	0[21.5 µM]	-	0
Cc1cc(/C=C2\C(=O)NC(=O)N(Cc3ccco3)C2=O)c(C)n1-c1ccc(C(=O)O)cc1	?	0	50µM	50µM	0
O=C1NC(=O)N(c2ccccc2F)C(=O)/C1=C/c1ccc(Oc2ccc([N+](=O)[O-])cn2)cc1	0	?	20µM	56.2µM	?
Cc1cccc(-n2c(O)c(C=NCCN3CCNCC3)c(=O)[nH]c2=S)c1	0	0	0	0	0
CCCCN1CCS(=O)(=O)N(Cc2ccccc2Br)CC(C(=O)OC)C1 (centres undefined)	0	0	-	-	0
O=C(Cn1ccc2ccccc2c1=O)NCC(=O)N1CCC2(CC1)OCCO2	0	0	0	0	0
Cn1nc(-c2ccccc2)nc2c(=O)n(C)c(=O)nc1-2	0	0	-	-	-
CCOC(=O)[C@]12Cc3cc(N(C)C)ccc3[C@H]1N(Cc1ccccc1)C(=O)c1ccccc12	0	15.8µM	-	-	0
CCC(=NCc1ccco1)c1c(O)n(C2CCCCC2)c(=O)[nH]c1=O	0	0	?	?	0
O=c1c2ccccc2nc(/C=C\c2ccccc2[N+](=O)[O-])n1-c1ccccc1O	?	?	?	?	0
O=C1NC(=O)N(Cc2ccc(F)cc2)C(=O)/C1=C\c1ccoc1	?	79.4µM	39.8µM	50.1µM	?
CCCCC(=O)N/N=C/c1c(O)n(CCc2ccccc2)c(=O)[nH]c1=O	0	79µM	0[12.7 µM]	?	0
O=C(Nc1ccc2c(c1)OCCO2)c1cccn(Cc2cccc(F)c2)c1=O	0	0	0	0	0
[Cl-].[Cl-].[Hg+2]	-	-	1.26µM	-	0
O=C(c1ccccc1)C(CN1CCCC1)c1ccccc1 (centres undefined)	0	0	0	0	0
CCCC12CN3CC(CCC)(CN(C1)C3c1ccccn1)C2=O (centres undefined)	0	25µM	0[12.7 µM]	20µM	0
Cc1ccc(-c2cn3c(=S)[nH]nc3s2)cc1	71µM	0.71µM	1µM	79µM	0
CCOC(=O)[C@]12Cc3cc(Cl)ccc3[C@H]1N(Cc1ccccc1)C(=O)c1ccccc12	0	0	-	-	0
Cc1ccc(NC(=O)N(Cc2ccc3c(c2)OCO3)C2CCN(Cc3ccccc3)CC2)cc1Cl	0	?	?	0	0
Cc1c(Cl)cccc1N1C(=O)NC(=O)/C(=C\c2cc(C)n(-c3cccc(C(=O)O)c3C)c2C)C1=O	0	0	-	?	0
O=c1[nH]c(=O)n(Cc2ccc(F)cc2)c(O)c1C=NCc1cccnc1	0	0	0	0	0
CCC(=O)Nc1ccc(N2CCN(CC)CC2)c(Cl)c1	0	0	79µM	?	0
COc1ccc(Nc2c(-c3cc(Br)ccc3O)nc3ncccn23)cc1OC	?	20µM	10µM	14.1µM	0
O=C(COc1ccc(Br)cc1)N1CCN(C2CCCC2)CC1	0	0	0	0	0
SMILES	HP1b chromo inh	JMJD2A Tudor inh	G9a inh	BAZ2B block	GLS inh
COc1cc(CCN)ccc1O	0	0	0	0	0
CCN(CC)c1ccc(CN(C)CCc2ccc(OC)c(OC)c2)cc1	?	10µM	?	44.7µM	0
Oc1ccc(CC2CC3CCN2CC3)cc1O (centres undefined)	0	28µM	?	0	0
COc1ccc2cc1Oc1ccc(cc1)C[C@H]1c3cc(c(OC)cc3CCN1C)Oc1c(OC)c(OC)cc3c1[C@@H](C2)N(C)CC3	0	?	0[2.33 µM]	?	0
Cn1c(-c2ccccc2)c(P(=S)(c2ccccc2)c2ccccc2)c2ccccc21	-	0	-	-	-
N#Cc1ccc(CN2CCC3(CC2)CCN(C(=O)Oc2ccccc2)CC3)cc1	-	-	0[12.7 µM]	-	-
COc1ccc(CCn2c(O)c(C=Nc3ccc(F)cc3)c(=O)[nH]c2=O)cc1OC	0	0	-	0	0
CSc1ncc(/C=C2/C(=O)NC(=O)N(c3ccc(C(C)C)cc3)C2=O)cn1	0	?	7.9µM	0	0
C=CCn1c(O)c(C(CC)=NCCN2CCOCC2)c(=O)[nH]c1=O	0	0	40µM	?	0
c1ccc(-c2nc(N3CCOCC3)s[n+]2-c2ccccc2)cc1	?	17.8µM	1.12µM	0	?
O=C(N/N=C/c1c(O)n(C2CC2)c(=S)[nH]c1=O)c1ccccc1O	0	40µM	0	45µM	?
Cc1ccc(Cn2cccc(C(=O)Nc3ccc4c(c3)OCCO4)c2=O)cc1	0	0	0	0	0
CCOP(=O)(/C(C#N)=C(\C)O)c1ccccc1 (centres undefined)	0	?	?	0	0
COc1ccccc1NC(=O)c1oc2ccccc2c1NC(=O)COc1cccc(C)c1	0	0	0	0	0
CCC(C)/C=C(C)/C=C/C1=CC2=C(Cl)C(=O)C(C)(OC(C)=O)C(=O)C2=CO1 (centres undefined)	?	35.5µM	0[12.7 µM]	25.1µM	0
CCOCCSc1nc2c(c(-c3cccs3)c1C#N)CC/C2=C/c1cccs1	0	0	28.2µM	0	0
O=c1[nH]c(=S)n(C2CC2)c(O)c1C=NCc1cccnc1	0	28µM	?	0	0
CC(C)(C)NCC(O)c1cc(Cl)c(N)c(C(F)(F)F)c1 (centres undefined)	-	-	0[12.7 µM]	-	0
COc1ccc(CC2C(=O)N(c3ccccc3)C(=O)N(c3ccccc3)C2=O)c(OC)c1	0	0	44.7µM	0	0
COC(=O)C1=C(c2cccc(OCc3ccccc3)c2)C[C@@H]2CC[C@H]1N2C(=O)NCc1cc(C)oc1C(F)(F)F	0	0	0[0.501 µM]	0	0
CCOc1cc(C=C2C(=O)NC(=O)NC2=O)ccc1OCC(=O)N1CCOCC1	0	0	8.9µM	0	0
CSc1ncc(/C=C2/C(=O)NC(=O)N(C)C2=O)cn1	0	0	-	0	0
N[C@@H](Cc1cc(Br)c(O)c(Br)c1)C(=O)O	-	-	35µM	0	-
C=C(C)C(Cc1c(OC)ccc(C(=O)/C=C/c2ccc(O)cc2)c1O)OO (centres undefined)	0	?	-	-	0
CN1CC(C(=O)c2ccc([N+](=O)[O-])cc2)C(c2ccc(Cl)cc2)C1 (centres undefined)	?	45µM	0[2.33 µM]	?	0
SMILES	HP1b chromo inh	JMJD2A Tudor inh	G9a inh	BAZ2B block	GLS inh
COc1ccc(N=Cc2c(O)n(-c3ccc(C)cc3)c(=O)[nH]c2=O)cc1	0	0	0	0	0
Cc1nnc(NC(=O)c2cccn(Cc3ccccc3F)c2=O)s1	0	0	?	0	0
CN1C(=O)C(Cc2ccccc2)C(=O)N(C)C1=O	0	0	-	-	0
COc1cc(CC(C)N)c(OC)cc1Br (centres undefined)	-	-	-	-	0
O=C(Nc1ccc(F)c([N+](=O)[O-])c1)N1C[C@H]2C[C@@H](C1)c1cccc(=O)n1C2	0	0	-	0	0
CCOC(=O)CCCc1cc[c]([Sb](=[O])([OH])[OH])cc1	1.3µM	0.71µM	-	-	-
CC(C)(C)c1ccc(O)c(N=Cc2c(O)ccc3ccccc23)c1	0	?	8.91µM	39.8µM	0
